Compounds without any hit were thinned out: in the full panel of roughly 83,000, 20% have a hit.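 Each cell line was grown in a 96-well plate and treated with one concentration of compound for 48 hours. Values below 10 were considered active.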 Unmarked numbers belong to inactive results. Calls of active or inactive are those of the source.

For seven molecules, growth results are on record in PubChem BioAssay (NCI).

What all share (test): NCI-60 one-dose screen, 48 h (100 = growth as untreated, 0 = no growth, -100 = all killed)
What all share (conditions): 10 µM unless noted

Assay [1] concerns HCT-15 colon.
The test system of assay [2] is HT29 colon.
The subject of assay [3] is SNB-75 CNS.
The test system of assay [4] is SNB-19 CNS.
The subject of assay [5] is U251 CNS.
The test system of assay [6] is PC-3 prostate.
Assay [7] relates to SK-MEL-5 melanoma.
Assay [8] concerns UACC-62 melanoma.
Assay [9] concerns LOX IMVI melanoma.
The test system of assay [10] is SK-MEL-28 melanoma.
Assay [11] has as its system SK-MEL-2 melanoma.
The subject of assay [12] is EKVX NSCLC.
In assay [13] the test system is SN12C renal.
The subject of assay [14] is UO-31 renal.
Assay [15] has as its system TK-10 renal.
Assay [16] concerns ACHN renal.
The subject of assay [17] is CAKI-1 renal.
In assay [18] the test system is A498 renal.
Assay [19] deals with CCRF-CEM leukemia.
The test system of assay [20] is MOLT-4 leukemia.

Take `CC(C)c1nc(N(C)S(C)(=O)=O)nc(-c2ccc(F)cc2)c1/C=C/C(=O)C[C@@H](O)CC(=O)O`: the growth in assay [1] is 108%; in [2] it was 85.6%; in assay [3], 91.4%; in assay [4], 105%; in assay [5], 105%; in [6], 97.6%. Besides, the growth in [7] was 105%; in [8], 99.5%; in assay [9] it was 101%; in assay [10] it was 112%; in assay [11], 81.1%; in [12] it was 107%. For the same molecule, the growth was 110% in [13]; 93.1% in assay [14]; 88.4% in [15]; 108% in [16]; 98.5% in assay [17]; 106% in assay [18]. Further, the growth in [19] was 102%; in assay [20], 107%.
For the molecule `CCCCCCCCNC(=O)[C@@H](N)CSCOC(C)=O`, the growth in assay [1] was 99.5%; in assay [2], 89.4%; in assay [3], -17.3% (active); in [4], 90.8%; in [5], 102%; in assay [6], 75.9%. Moreover, the growth is 48.7% in assay [7]; 70% in assay [8]; 44.4% in assay [9]; 99.6% in assay [10]; 89.1% in [11]; 111% in assay [12]. Moreover, the growth in assay [13] is 91.7%; in assay [14], 94.9%; in [15], 105%; in assay [16] it was 100%; in [17] it was 107%; in assay [18], 63%. Further, the growth in assay [19] is 45.7%; in assay [20], 90.4%.
For `CCN1C(=O)N(CC)C2C1NN=c1s/c(=C\c3ccc(F)cc3)c(=O)n12` (stereo not given), the growth was 13.9% in [1]; 3.48% (active) in assay [2]; -1.81% (active) in assay [3]; 28% in assay [4]; 9.98% (active) in [5]; 25.4% in assay [6]. For the same molecule, the growth is 16.8% in assay [7]; 28.8% in assay [8]; 20% in [9]; 63% in assay [10]; 55.3% in [11]; 56.3% in assay [12]. Moreover, the growth was 31.5% in assay [13]; 41.7% in [14]; 64.8% in [15]; 35.2% in [16]; 33% in [17]; 23.4% in assay [18]. In addition, the figures for the growth in [19] and in assay [20] were 4.82% (active) and 14.3%, respectively.
Turning to `CNC1=C(Br)C(=O)c2c(C(=O)OC)c(C)nc(C)c2C1=O`, the growth in assay [1] is 36.8%; in assay [2] it was 19.8%; in [3], 139%; in [4], 82.9%; in assay [5] it was 71.1%; in assay [6], 48.9%. For the same molecule, the growth in assay [7] is -90.9% (active); in [8], 1.42% (active); in [9], 35.3%; in [10] it was 91.3%; in [11], 52.1%; in assay [12] it was 79.3%. Further, the growth is 45.4% in assay [13]; 77.4% in assay [14]; 132% in assay [15]; 72% in [16]; 68.2% in assay [17]; 93.1% in assay [18]. Also, the growth in assay [19] is 77.3%; in assay [20] it was 79.8%.
As to `CC1=C(C(=O)c2ccccc2)C(c2ccc3c(c2)OCO3)NC(=S)N1` (stereo not given), the growth in assay [1] is 33.7%; in [2] it was 18.5%; in [3] it was -1.4% (active); in assay [4], 63.8%; in assay [5] it was 37.5%; in assay [6], 61.5%. Also, the growth is 28.2% in assay [7]; 51.6% in [8]; 36.2% in assay [9]; 70.9% in assay [10]; 60.5% in [11]; 73.5% in assay [12]. Moreover, the growth is 51.4% in assay [13]; 55.7% in [14]; 66% in [15]; 45.5% in assay [16]; 35.6% in assay [17]; -12.5% (active) in assay [18]. For the same molecule, the results for the growth in [19] and in [20] were 41.2% and 36.6%, respectively.
On to `COc1cccc(-c2cc(-c3ccc(Nc4nc(Nc5ccc(Cl)cc5)nc(Nc5ccc(Cl)cc5)n4)cc3)nc(N)c2C#N)c1`, for which the growth in assay [1] was 22.8%; in assay [2] it was 16.8%; in assay [3], 65.9%; in [4], 106%; in assay [5], 3.83% (active); in assay [6], -5.44% (active). Moreover, the growth in [7] is 13%; in assay [8] it was 76.4%; in assay [9], -33.6% (active); in assay [10], -59.7% (active); in assay [11], 37.7%; in assay [12], 34.3%. The growth in assay [13] was 79%; in assay [14], -66.8% (active); in assay [15], -53.4% (active); in assay [16] it was 33.1%; in assay [17], 37.3%; in assay [18], 80.5%. In addition, the growth in assay [19] was 5.11% (active); in assay [20], 7.5% (active).
On to `Cc1c(CC(=O)Nc2ccccc2)nnn1-c1ccccc1`, for which the growth was 101% in assay [1]; 111% in assay [2]; 104% in assay [3]; 102% in [4]; 102% in assay [5]; 104% in [6]. In addition, the growth is 101% in assay [7]; 97.7% in assay [8]; 97.7% in assay [9]; 112% in assay [10]; 107% in [11]; 104% in assay [12]. For the same molecule, the growth is 108% in [13]; 88.2% in assay [14]; 101% in assay [15]; 109% in assay [16]; 97.5% in assay [17]; 108% in assay [18]. Also, the growth in assay [19] is 105%; in [20], 99.7%.
